Reference: PubChem BioAssay (NCI)
Compounds without any hit were thinned out: in the full panel of roughly 79,000, 15% have a hit. A number with no mark means an inactive call. Activity calls are given as the source filed them. Rule as the data show it: active = growth inhibition above about 70%; inactive = the rest.

Key:
[1] = NCI Yeast Anticancer Drug Screen. Data for the rad50 strain (AID 155);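 also: 0% = growth of vehicle-only cultures of the same strain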; details: S. cerevisiae rad50 strain growth inhibition, active compounds read high
How it was run: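 DNA repair mutant yeast, compound exposure, growth read-out; inhibition is taken relative to vehicle.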

[2] = NCI Yeast Anticancer Drug Screen. Data for the mec2-1 strain (AID 157); details: S. cerevisiae mec2-1 strain, active compounds read high
How it was run: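 Vehicle-treated cultures served as reference for growth inhibition of compound-exposed mec2-1 yeast.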

[3] = NCI Yeast Anticancer Drug Screen. Data for the sgs1 mgt1 strain (AID 161);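 also: 0% = growth of cultures given vehicle only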; details: S. cerevisiae sgs1 mgt1 strain, active compounds read high
How it was run: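 Mutant yeast exposed to compound; growth scored against vehicle-only wells.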

[4] = NCI Yeast Anticancer Drug Screen. Data for the cln2 rad14 strain (AID 165);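 also: 0% = growth equal to vehicle treated cultures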; details: S. cerevisiae cln2 rad14 strain, active compounds read high
How it was run: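 Each compound was tested on cln2 rad14 yeast. Inhibition of growth was calculated against vehicle-exposed controls.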

[5] = NCI Yeast Anticancer Drug Screen. Data for the bub3 strain (AID 167); details: S. cerevisiae bub3 mutant strain, active compounds read high
How it was run: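 In this screen, a yeast mutant lacking normal mitotic checkpoint function is challenged with compound. Relative growth versus vehicle gives the inhibition value.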

[6] = NCI Yeast Anticancer Drug Screen. Data for the mlh1 rad18 strain (AID 175); details: S. cerevisiae mlh1 rad18 strain growth inhibition, active compounds read high
How it was run: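 Vehicle-treated cultures served as the reference for growth inhibition in a yeast strain carrying DNA damage repair alterations exposed to each compound.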

[7] = at 5.0 µM (retest, dose inferred, filed as 0.5)
[8] = at 50.0 µM (retest, dose inferred, filed as 5.0)

Row | Structure (SMILES) | growth inhibition [1, 7] | growth inhibition [1, 8] | growth inhibition ([1]; at 50.0 µM) | growth inhibition [2, 7] | growth inhibition [2, 8] | growth inhibition ([2]; at 50.0 µM) | growth inhibition [3, 7] | growth inhibition [3, 8] | growth inhibition ([3]; at 50.0 µM) | growth inhibition [4, 7] | growth inhibition [4, 8] | growth inhibition ([4]; at 50.0 µM) | growth inhibition [5, 7] | growth inhibition [5, 8] | growth inhibition ([5]; at 50.0 µM) | growth inhibition [6, 7] | growth inhibition [6, 8] | growth inhibition ([6]; at 50.0 µM)
1 | COC(=O)/C=C/c1c2ccccc2cc2ccccc12 | 11% | 28% | 14.8% | 13% | 39% | 25.2% | 18% | 46% | 64.3% | 8% | 24% | 39.8% | 9% | 28% | 37% | 6% | 36% | 75.3% (active)
2 | O=C1CSC(=Nc2ccc(F)cc2F)N1Cc1cccs1 | 44% | 92% (active) | 80.2% (active) | 36% | 98% (active) | 78.2% (active) | 39% | 98% (active) | 90.5% (active) | 25% | 63% | 50.1% | 41% | 61% | 86.2% (active) | 47% | 98% (active) | 84.6% (active)
3 | O=C(CSc1nnc(Cc2ccccc2)o1)Nc1ccc(Cl)cc1 | -20% | 87% (active) | 16.1% | -5% | 54% | 15.2% | -1% | 80% (active) | 48.6% | 18% | 79% (active) | 35% | 4% | 91% (active) | 26.2% | -5% | 91% (active) | 28.8%
4 | C=C(CN(C)C)C(=O)c1ccccc1C | -2% | 65% | 87.6% (active) | -8% | 88% (active) | 78.7% (active) | 13% | 86% (active) | 85% (active) | -17% | 45% | 65.8% | -11% | 89% (active) | 91.1% (active) | -4% | 97% (active) | 97% (active)
5 | CCOC1(OCC)C(C)C(c2ccccc2)C(c2ccccc2)C1C (configuration not stated) | -3% | -1% | 79.3% (active) | -6% | -4% | 98.8% (active) | -8% | 13% | 8.1% | -4% | -2% | 98.5% (active) | -8% | -5% | 99% (active) | -9% | 9% | 98.7% (active)
6 | FC(F)(F)C(F)(F)C1(F)C(F)(F)C(F)(F)C(F)(F)C(F)(F)C1(F)F | -1% | -2% | 99.7% (active) | -2% | 1% | 99.5% (active) | -1% | -3% | 99.6% (active) | 1% | -8% | 97.2% (active) | 3% | 4% | 99.5% (active) | 2% | -2% | 99.2% (active)
7 | CN/N=C(\C)C(CN1CCCCC1)C(C1=C(O)c2ccccc2OC1)c1ccccc1 (configuration not stated) | 25% | 25% | 69.8% | 25% | 25% | 57.6% | 9% | 9% | 78.7% (active) | -1% | -1% | 66.7% | 10% | 10% | 67.7% | 25% | 25% | 72% (active)
8 | OC/C(=C\c1ccccc1Br)c1ccccc1Br | 2% | 99% (active) | 99% (active) | 7% | 100% (active) | 99.1% (active) | 6% | 66% | 99.2% (active) | 0% | 100% (active) | 97.5% (active) | 10% | 99% (active) | 99% (active) | -10% | 99% (active) | 99% (active)
9 | CC(C)(Oc1ccc(-c2cccc3ccccc23)cc1)C(=O)O | 9% | 42% | 58.3% | 5% | 51% | 13.7% | 6% | 49% | 29.4% | -6% | 54% | 70.5% (active) | 13% | 54% | 67.8% | -6% | 49% | 28.8%
10 | CCCCCCCCCCCCCCCCOc1ccc(S(=O)(=O)N/N=c2/sc3ccc(S(=O)(=O)O)cc3n2C)cc1C(=O)O | 6% | 88% (active) | 79.6% (active) | 6% | 63% | 78.7% (active) | 0% | 76% (active) | 76% (active) | 16% | 62% | 40.2% | -3% | 83% (active) | 68.8% | -13% | 88% (active) | 73.4% (active)
11 | COC(=O)c1nc(NC#N)[nH]c(=O)c1CCCCCc1cnc(NC#N)nc1 | -3% | 1% | -2.4% | -2% | -2% | 4.05% | -1% | 4% | -3.25% | -4% | 1% | 7% | 0% | -1% | -0.4% | 0% | -2% | -6.1%
12 | O=C(O)CCCNc1ncc2c(n1)-c1ccccc1OC2 | 19% | 7% | 65.5% | 11% | 9% | 51% | 8% | 12% | -3.35% | 20% | 15% | -26% | 14% | 8% | -22.9% | 12% | 9% | -9.3%
13 | COc1ccc2cc(Br)ccc2c1 | 4% | -25% | 10.3% | 6% | -2% | 5.1% | 2% | 1% | 9.85% | 8% | -2% | -10.4% | 32% | 6% | -0.55% | 4% | -2% | 17.2%
14 | CC(CCCOC(c1ccccc1)(c1ccccc1)c1ccccc1)OC(=O)Nc1ccccc1 (configuration not stated) | 85% (active) | 85% (active) | 83.9% (active) | 81% (active) | 81% (active) | 85.8% (active) | 63% | 63% | 84% (active) | 92% (active) | 92% (active) | 83% (active) | 69% | 69% | 79.7% (active) | 93% (active) | 93% (active) | 81.5% (active)
15 | O=c1c(-c2ccccc2)coc2cc(O)ccc12 | -14% | 8% | 60.6% | 5% | 23% | 36.9% | -6% | 16% | 63.3% | -12% | -12% | 18.1% | -25% | 34% | 75.8% (active) | -3% | 12% | 4.9%
16 | COC(=O)Nc1nc2ccc(CCC(=O)c3c(C)oc(C)c3-c3ccc(NC(C)=O)cc3)cc2[nH]1 | 4% | 79% (active) | 58.1% | 4% | 55% | 37.3% | 5% | 78% (active) | 75.8% (active) | 6% | 67% | 27.4% | 5% | 70% (active) | 26.1% | -2% | 69% | 60.7%
17 | O=[N+]([O-])c1cccc(F)c1O | 5% | 87% (active) | 52.5% | 6% | 79% (active) | 33.1% | 6% | 78% (active) | 42.5% | 6% | 65% | 0.25% | 0% | 73% (active) | 11.3% | 0% | 89% (active) | 78.3% (active)
18 | O=[N+]([O-])c1ccccc1C(c1ccc2ccccc2c1O)N1CCOCC1 (configuration not stated) | 99% (active) | 95% (active) | 97.5% (active) | 100% (active) | 97% (active) | 97.8% (active) | 99% (active) | 98% (active) | 94.8% (active) | 78% (active) | 96% (active) | 97% (active) | 99% (active) | 97% (active) | 95.8% (active) | 98% (active) | 97% (active) | 95.4% (active)
19 | Cc1c2cnccc2c(C)c2c1c1ccccc1n2CCCCCCNCc1ccccc1 | 9% | 95% (active) | 99% (active) | -1% | 76% (active) | 99.2% (active) | 1% | 91% (active) | 99.3% (active) | 2% | 83% (active) | 98.2% (active) | 2% | 74% (active) | 98.8% (active) | -3% | 97% (active) | 99% (active)
